# Laboratory results reported in PubChem BioAssay (Tox21).
# Inconclusive results are not listed. Unmarked numbers belong to inactive results. Unless noted, the call rests on the fitted dose curve.
# Assay: qHTS assay for small molecule agonists of the antioxidant response element (ARE) signaling pathway (AID 743202; active means well fitted activation curve with a large enough effect in the signal ratio in the repeat runs, not every such curve was filed as active; the % refers to the signal ratio)
# Conditions: HepG2 ARE-bla reporter, beta-lactamase FRET, 16 h; series mostly up to 73.3 µM; activation: at the top concentration
# How it was run: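 Following a 16 h, 37 C exposure of reporter HepG2 cells (ARE-driven beta-lactamase, 2,000 cells/well) to compounds, FRET substrate was applied for 2 h at room temperature and fluorescence intensity recorded.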
# On the % scale 0 is the no-effect control and ±100 the full control effect.
row,Compound,activation
1,N[C@@H](CCC(=O)O)C(=O)O,-0.39%
2,CC(C)C1CCC(O)CC1 (centres undefined),-12%
3,CCCCN1C=CN(C)C1,-3.81% [at 34.3 µM]
4,CC(C#N)(CCC(=O)O)N=NC(C)(C#N)CCC(=O)O (centres undefined),-8.07%
5,NS(=O)(=O)Cc1noc2ccccc12,1.74%
6,[O-][n+]1cccc(CO)c1,2.39%
7,O=C(O)CC(C(=O)O)S(=O)(=O)O (centres undefined),-6.3%
8,NC(CCC(=O)O)C(=O)O (centres undefined),-5.34%
9,c1ccc(Cc2ccccc2)cc1,-0.697%
10,NCCCC[C@H](N[C@@H](CCc1ccccc1)C(=O)O)C(=O)N1CCC[C@H]1C(=O)O,-9.57%
11,CC(=O)c1ccccc1[N+](=O)[O-],-14%
12,Nc1ccncc1N,1.34%
13,CCOC(=O)c1cnc2c(cnn2CC)c1NN=C(C)C,9.38%
14,CN1CC(=O)N/C1=N/C(=O)Nc1cccc(Cl)c1,4.01%
15,CCN[C@@H]1C[C@H](N)[C@@H](OC2OC(CN)=CCC2N)[C@H](O)[C@H]1O[C@H]1OC[C@](C)(O)[C@H](NC)[C@H]1O (some centres undefined),-10.7% [at 0.756 µM]
16,CC(C)(C)C(=O)Oc1ccc(S(=O)(=O)Nc2ccccc2C(=O)NCC(=O)O)cc1,-8.87%

row,Compound,activation
1,CN(C)CCCN(C)CCCN(C)C,-1.18%
2,CC(=O)NC(=O)c1ccccc1O,-0.783%
3,CCC(C(=O)NC(=O)NC(C)=O)c1ccccc1 (centres undefined),2.82%
4,O=C(O)CCSCCC(=O)O,-2.16%
5,CCC(C)(CCCC(C)C)OC(C)=O (centres undefined),-9.79%
6,CC(=O)Nc1ccc(OCC(O)CNC(C)C)cc1 (centres undefined),1.08%
7,CN(C)[C@@H]1C(=O)C(C(=O)NCN2CCCC2)=C(O)[C@@]2(O)C(=O)C3=C(O)c4c(O)cccc4[C@@](C)(O)C3C[C@@H]12 (some centres undefined),-9.54%
8,O=C(CO)[C@@H](O)[C@H](O)[C@@H](O)CO,-7.18%
9,COC(=O)Nc1ccc(Cl)c(Cl)c1,4.06%
10,CCCc1ncc(C[n+]2ccccc2C)c(N)n1,-13.4%
11,CCCCCCCCCCCCCCCCCCO,-7.07%
12,COc1cc(C(=O)OC(COCCC(C)C)CN2CCOCC2)cc(OC)c1OC (centres undefined),5.48%
13,CCC1C(=O)OCC1Cc1cncn1C (centres undefined),-10.8%
14,CCCOC(=O)CC,-7.98%
15,CCC(=O)OCc1ccccc1,2.1%
16,CCOc1ccccc1OCC,0.33%

# Assay: qHTS assay for small molecule agonists of the antioxidant response element (ARE) signaling pathway - cell viability counter screen (AID 743203); further: nearly all actives have a fitted effect of over 55% in size
# Conditions: ARE-bla HepG2 viability, CellTiter-Glo luminescence, 16 h; series mostly up to 73.3 µM; viability change, negative = cytotoxic: at the top concentration
# How it was run: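 Luminescence read-out (CellTiter-Glo, 30 min at room temperature) measured cell viability in the same wells as the ARE beta-lactamase reporter. HepG2 ARE-bla cells were treated with compounds for 16 hrs at 37C/5% CO2.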
row,Compound,"viability change, negative = cytotoxic"
1,N[C@@H](CCC(=O)O)C(=O)O,16.5%
2,CC(C)C1CCC(O)CC1 (centres undefined),-24.9%
3,CO[C@@]1(NC(=O)CSC[C@@H](N)C(=O)O)C(=O)N2C(C(=O)O)=C(CSc3nnnn3C)CS[C@@H]21,0.751%
4,CCCCN1C=CN(C)C1,5.18% [at 34.3 µM]
5,CC(C#N)(CCC(=O)O)N=NC(C)(C#N)CCC(=O)O (centres undefined),10.3%
6,NS(=O)(=O)Cc1noc2ccccc12,11.8%
7,O=S(=O)(O)c1cc(O)c(O)c(S(=O)(=O)O)c1,1.99%
8,[O-][n+]1cccc(CO)c1,-0.961%
9,O=C(O)CC(C(=O)O)S(=O)(=O)O (centres undefined),1.72%
10,NC(CCC(=O)O)C(=O)O (centres undefined),-1.21%
11,c1ccc(Cc2ccccc2)cc1,0.0498%
12,NCCCC[C@H](N[C@@H](CCc1ccccc1)C(=O)O)C(=O)N1CCC[C@H]1C(=O)O,3.37%
13,CC(=O)c1ccccc1[N+](=O)[O-],3.44%
14,Nc1ccncc1N,0.754%
15,CCOC(=O)c1cnc2c(cnn2CC)c1NN=C(C)C,-0.41%
16,CN1CC(=O)N/C1=N/C(=O)Nc1cccc(Cl)c1,19.2%
17,CC(=O)O[C@@]12CO[C@@H]1C[C@H](O)[C@@]1(C)C(=O)[C@H](O)C3=C(C)[C@@H](OC(=O)[C@H](O)[C@@H](NC(=O)OC(C)(C)C)c4ccccc4)C[C@@](O)([C@@H](OC(=O)c4ccccc4)[C@H]21)C3(C)C,-2.2%
18,COc1cc(C(=O)NCc2ccc(OCCN(C)C)cc2)cc(OC)c1OC,-0.121%
19,O=[N+]([O-])c1ccc(/C=N\O)o1,3.63%

row,Compound,"viability change, negative = cytotoxic"
1,CCN[C@@H]1C[C@H](N)[C@@H](OC2OC(CN)=CCC2N)[C@H](O)[C@H]1O[C@H]1OC[C@](C)(O)[C@H](NC)[C@H]1O (some centres undefined),-2.08% [at 0.756 µM]
2,CC(C)(C)C(=O)Oc1ccc(S(=O)(=O)Nc2ccccc2C(=O)NCC(=O)O)cc1,2.76%
3,CN(C)CCCN(C)CCCN(C)C,0.581%
4,CC(=O)NC(=O)c1ccccc1O,-0.472%
5,CCC(C(=O)NC(=O)NC(C)=O)c1ccccc1 (centres undefined),7.33%
6,O=C(O)CCSCCC(=O)O,6.55%
7,CCC(C)(CCCC(C)C)OC(C)=O (centres undefined),1.27%
8,CC(=O)Nc1ccc(OCC(O)CNC(C)C)cc1 (centres undefined),7.52%
9,CN(C)[C@@H]1C(=O)C(C(=O)NCN2CCCC2)=C(O)[C@@]2(O)C(=O)C3=C(O)c4c(O)cccc4[C@@](C)(O)C3C[C@@H]12 (some centres undefined),2.78%
10,O=C(CO)[C@@H](O)[C@H](O)[C@@H](O)CO,-1.56%
11,COC(=O)Nc1ccc(Cl)c(Cl)c1,1.69%
12,CNCCO,6.86%
13,CCCc1ncc(C[n+]2ccccc2C)c(N)n1,-3.04%
14,CCCCCCCCCCCCCCCCCCO,9.44%
15,COc1cc(C(=O)OC(COCCC(C)C)CN2CCOCC2)cc(OC)c1OC (centres undefined),1.78%
16,CCC1C(=O)OCC1Cc1cncn1C (centres undefined),0.0456%
17,CCC(=O)OCc1ccccc1,8.11%
18,CCOc1ccccc1OCC,3.05%
